Results taken from PubChem BioAssay (NCI).
Compounds without any hit were thinned out: in the full panel of roughly 83,000, 20% have a hit.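 Plates (96-well) were seeded with cells, treated with compound at one concentration, and incubated for 48 hours before percent growth was determined.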 A number with no mark means an inactive call. Active and inactive are the calls of the source.

Each compound was assayed on SN12C renal (assay: NCI-60 one-dose screen, 48 h (100 = growth as untreated, 0 = no growth, -100 = all killed)). Conditions: 10 µM unless noted.
Protocol: Growth inhibition of the SN12C human tumor cell line is measured as a screen for anti-cancer activity. Cells are grown in 96 well plates and exposed to the test compound for 48 hours. Compounds are tested at a single concentration, which is 10^-5 M for most compounds. The reported endpoint is percent growth (GI% or GIPRCNT), where numbers from 0 - 100% represent growth inhibition, and numbers from -100% - 0 represent cell death. For example, a value of 40 represents 60% growth inhibition. A value of 0 means no net growth occurred over the course of the experiment. A value of -40 indicates 40% of cells at the beginning of the experiment died by the end of the experiment. A value of -100 means all cells are dead at the end of the experiment.
NCI-60 Human Tumor Cell Lines Screen was performed using the standard one-dose NCI protocol, which is described in more detail at https://dtp.cancer.gov/discovery_development/nci-60/default.htm.
Compounds with GIPRCNT values below 10 were considered active. Activity score was based on GIPRCNT using the following formula: […]
Score is 0 for GIPRCNT values of 100 or above, 50 for GIPRCNT values of 0, and 100 for GIPRCNT values of -100.

**Q.** For `O=[N+]([O-])c1cccc(-c2cc(-c3cc(Br)ccc3O)[nH]n2)c1`, which growth is on record?
**A.** The growth was 24.8%.

**Q.** `COc1cc(/C=C2\C=C(c3ccc(F)cc3)N(Cc3ccccc3)C2=O)cc(OC)c1OC` was tested. Which growth did it give?
**A.** The growth was 65.7%.

**Q.** How did the growth turn out when `COc1cc(C(=O)N2CCN(C(=O)c3ccco3)CC2)c(N)cc1OCc1ccccc1` was run?
**A.** The growth was 101%.

**Q.** With `COc1ccc(-c2nnc(COc3ccc(NS(=O)(=O)c4ccc(OC)cc4)cc3F)o2)cc1` as the compound, how does the growth read?
**A.** Its growth is 89.8%.

**Q.** For `NS(=O)(=O)c1ccc(CN2C(=O)c3cccc4cccc(c34)C2=O)cc1`, which growth is on record?
**A.** The growth was 93.1%.

**Q.** For `CCOC(=O)CC(C#N)(CC(=O)OCC)C(=O)OCC`, which growth is on record?
**A.** The growth was 95.1%.

**Q.** Which growth does the source give for `COc1cc(NS(C)(=O)=O)ccc1Nc1c2ccc([N+](=O)[O-])cc2nc2c(C)cccc12` here?
**A.** Its growth is 2.9% (active).

**Q.** `Cc1oc2nc[nH]c(=O)c2c1C(=O)/C=C/c1ccc(Cl)cc1` was tested. Which growth did it give?
**A.** Its growth is 25.4%.

**Q.** For `Nc1c(C(=O)Nc2cccc(Cl)c2Cl)sc2nc3c(cc12)C(=O)CCC3`, which growth is on record?
**A.** Its growth is 86.8%.

**Q.** How did the growth turn out when `CC1Cc2c(N(C)C)ncnc2N(C)c2ccc(O)cc21` (stereo not given) was run?
**A.** The growth was 99%.

**Q.** For `C=C1C(=O)O[C@H]2[C@H]1CC/C(COC(=O)NCCc1ccc(Br)cc1)=C\CC[C@@]1(C)O[C@@H]21`, which growth is on record?
**A.** Its growth is 16.8%.

**Q.** With `CC(=O)C1CCC(C)=CC1=O` (stereo not given) as the compound, how does the growth read?
**A.** The growth was 99%.

**Q.** With `COc1ccc2c(c1)C(C)Cc1c(N(C)C)ncnc1N2C` (stereo not given) as the compound, how does the growth read?
**A.** Its growth is 43.6%.

**Q.** With `CCSc1nnc(NC(=O)Cc2ccc(Cl)cc2)s1` as the compound, how does the growth read?
**A.** Its growth is 105%.

**Q.** How did the growth turn out when `COc1cccc(-c2nc3sccn3c2-c2ccnc(NCCCNS(=O)(=O)c3ccccc3)n2)c1` was run?
**A.** The growth was 55%.

**Q.** How did the growth turn out when `COc1ccc(NC(=O)CSc2nc3ccccc3c(=O)n2Cc2cc(OC)c(OC)c(OC)c2)cc1` was run?
**A.** Its growth is 79.6%.

**Q.** How did the growth turn out when `CCCCNc1nnc(-c2cc(-c3cc4ccccc4o3)nn2-c2ccccc2)o1` was run?
**A.** Its growth is 93.6%.

**Q.** With `NC(N)=NC(N)=Nc1ccccc1-c1ccccc1` as the compound, how does the growth read?
**A.** Its growth is 105%.

**Q.** Which growth does the source give for `CCCCCCCCCCC/C=C\C[C@H](O)C/C=C1/C(=O)C=C[C@@H]1C/C=C\CCCC(=O)OC` here?
**A.** The growth was -24.7% (active).

**Q.** Which growth does the source give for `O=C(CNC1CCCCC1)Nc1ccc(-c2nc3ccccc3s2)cc1` here?
**A.** Its growth is 86.7%.

**Q.** How did the growth turn out when `COc1ccc(/C=C2\C(=O)N(C(=O)c3csc(NC(C)=O)n3)N=C2C)cc1` was run?
**A.** The growth was 106%.

**Q.** How did the growth turn out when `Cc1cc2c(C(C)C)c(O)c(O)c(C=NCCCCC(=O)O)c2c(O)c1-c1c(C)cc2c(C(C)C)c(O)c(O)c(C=NCCCCC(=O)O)c2c1O` was run?
**A.** The growth was 49.2%.

**Q.** How did the growth turn out when `Cc1ccc2c(c1)C(=O)C(c1c(-c3[nH]c(=O)c4ccc(C)cc4c3O)c(O)c3ccccc3c1O)=NC2=O` was run?
**A.** Its growth is -4.86% (active).

**Q.** `COc1cc(C2C=C(C)N=C3SC=C(C)N32)cc(OC)c1OC` (stereo not given) was tested. Which growth did it give?
**A.** The growth was -8.33% (active).

**Q.** For `CC(Br)C(O)c1cc2c(cc1Br)OCO2` (stereo not given), which growth is on record?
**A.** The growth was 112%.

**Q.** How did the growth turn out when `COc1ccc(/C=C2\Oc3cc(OCCN4CCCC4)ccc3C2=O)c(OC)c1` was run?
**A.** Its growth is 92.2%.

**Q.** Which growth does the source give for `COc1ccc(/C=C/c2nc(N3CCOCC3)c3nc(Cl)c(Cl)cc3n2)cc1OC` here?
**A.** Its growth is 98.3%.

**Q.** With `O=C(CSc1nc(-c2ccc(Cl)cc2)cn1-c1ccc(Cl)cc1)c1ccc(Br)cc1` as the compound, how does the growth read?
**A.** Its growth is 62.6%.

**Q.** `CCCCCCCCCCn1cc[n+](C)c1` was tested. Which growth did it give?
**A.** Its growth is 19.4%.

**Q.** How did the growth turn out when `Cc1c(C(=O)NCc2ccccc2)[n+](=O)c2cc(F)ccc2n1[O-]` was run?
**A.** Its growth is 103%.

**Q.** With `COc1cc(C2CC(c3c(C)[n+]([O-])c4ccccc4[n+]3[O-])=NN2)cc(OC)c1OC` (stereo not given) as the compound, how does the growth read?
**A.** The growth was 94.4%.

**Q.** For `O=S(=O)(NCCCNc1nccc(-c2c(-c3ccc(O)cc3)nc3sccn23)n1)c1ccc(F)cc1`, which growth is on record?
**A.** The growth was 10%.

**Q.** Which growth does the source give for `c1ccc(CCn2nnc3c(Nc4ccc(N5CCOCC5)cc4)ncnc32)cc1` here?
**A.** The growth was 92.1%.

**Q.** Which growth does the source give for `CCOC(=O)C1=C(C)NC(=O)NC1c1ccc(OCC(=O)N/N=C/c2ccc(Cl)cc2)cc1` (stereo not given) here?
**A.** The growth was 97%.

**Q.** With `Nc1cc2c(cc1N)-c1cc(N)c(N)cc1C2` as the compound, how does the growth read?
**A.** Its growth is 94.9%.

**Q.** For `O=C(O)Cc1ccc2c(c1)Cc1cccnc1O2`, which growth is on record?
**A.** The growth was 100%.

**Q.** How did the growth turn out when `CN(C)C/C=C/C(=O)Nc1cc2c(Nc3cccc(Cl)c3F)ncnc2cc1OCCOC(F)F` was run?
**A.** The growth was 12.6%.

**Q.** How did the growth turn out when `COc1cc(OC)c(C(=O)/C=C/c2ccc(C(F)(F)F)cc2)c(OC)c1` was run?
**A.** Its growth is 41.2%.

**Q.** Which growth does the source give for `C/C(=C\c1csc(C)n1)[C@@H]1C[C@@H]2O[C@]2(C)CCC[C@H](C)[C@H](O)[C@@H](C)C(=O)C(C)(C)[C@@H](O)CC(=O)N1` here?
**A.** Its growth is -81.1% (active).

**Q.** Which growth does the source give for `CC(C)C[C@H](NC(=O)[C@H](Cc1ccccc1)n1ccc(N2CCCCC2)cc1=O)B(O)O` here?
**A.** The growth was 26.7%.
